# ARNT TACC3 PPI = disruptors of human ARNT/TACC3 interaction; Q9Y6A5; AlphaScreen His-ARNT PAS-B/GST-TACC3 binding, luminescence; TACC3 fragment carries E629A point mutation; inhibition, % at 9.99 µM; 0.66% of 390,000 active; AID 623870;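 active = mean inhibition of replicates at least 50% and at least half of replicates each reaching 50%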;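 note: 0% = complete ARNT plus TACC3 wells and 100% = ARNT alone without TACC3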
# INS-1E GSIS act = primary screen for activators of insulin secretion dependent on glucose, INS-1E cells, GLuc reporter luminescence; activation, % at 16.6 µM; 0.61% of 370,000 active; INS-1E GLuc reporter insulin secretion, 2-3 h;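 active = lowest replicate activation of at least 40%, so every replicate reaches that level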;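 note: 0% = median of neutral control wells and 100% = median of IBMX positive control wells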
# ABCB6 inh MLPCN = inhibitors of human ABC transporter ABCB6; AID 602162; fluorescence ratio to DMSO, % at 10 µM; K562-ABCB6 porphyrin accumulation, flow cytometry, 1 h; active compounds read low; 0.19% of 360,000 active; Q9NP58;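 active = fluorescence ratio to DMSO below 75%, the collection mean minus 3 SD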;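 note: signal is porphyrin accumulated inside mitochondria; 100% equals median channel fluorescence of DMSO control wells; lower ratio means ABCB6 inhibition with less porphyrin fluorescence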
# Target sequence (Q9NP58 whole entry, looked up): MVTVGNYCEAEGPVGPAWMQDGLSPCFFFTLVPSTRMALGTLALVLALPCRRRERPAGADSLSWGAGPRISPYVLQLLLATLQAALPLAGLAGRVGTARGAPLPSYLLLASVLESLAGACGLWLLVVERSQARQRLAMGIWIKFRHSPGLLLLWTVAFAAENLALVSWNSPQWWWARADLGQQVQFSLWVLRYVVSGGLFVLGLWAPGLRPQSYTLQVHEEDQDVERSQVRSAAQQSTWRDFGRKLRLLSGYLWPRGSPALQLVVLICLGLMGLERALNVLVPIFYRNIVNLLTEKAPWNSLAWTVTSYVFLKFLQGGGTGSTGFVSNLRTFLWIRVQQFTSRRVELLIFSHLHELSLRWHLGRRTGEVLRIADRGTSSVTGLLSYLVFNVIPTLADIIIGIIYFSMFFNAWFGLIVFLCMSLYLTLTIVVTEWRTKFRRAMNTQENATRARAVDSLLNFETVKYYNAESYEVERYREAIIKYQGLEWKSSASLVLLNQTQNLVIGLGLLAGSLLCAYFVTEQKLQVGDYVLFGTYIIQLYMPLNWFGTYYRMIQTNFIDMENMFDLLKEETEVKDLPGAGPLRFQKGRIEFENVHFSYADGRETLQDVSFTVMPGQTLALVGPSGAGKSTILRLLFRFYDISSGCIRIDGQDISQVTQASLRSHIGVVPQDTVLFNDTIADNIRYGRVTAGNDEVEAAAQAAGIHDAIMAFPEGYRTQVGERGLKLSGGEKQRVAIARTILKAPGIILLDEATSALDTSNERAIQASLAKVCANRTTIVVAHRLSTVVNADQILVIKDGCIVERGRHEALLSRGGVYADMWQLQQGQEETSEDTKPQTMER
# iPSC survival up = increases survival of single human iPS cells. hiPSC single-cell survival, ATPlite luminescence; 100% = ROCK inhibitor wells, 0% = DMSO. survival enhancement, % at 20 µM. 0.044% of 360,000 active. AID 602274; in the data active = survival enhancement above about 18%;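 note: cells exposed to compounds for 16 hours before the ATP read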
# CendR NRP1 mod = alters CendR peptide binding to human NRP-1 | AID 602438 | 0.85% of 360,000 active | O14786 | inhibition, % at 25 µM | FAM-RPARPAR peptide binding to NRP-1, fluorescence polarization;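 active = inhibition or corrected inhibition above about 18%, plus a signal ratio from 0.5 to 1.5, limit read from the data, passing the limit was not always enough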
# AlphaScreen ctr = counter-screen for ARNT/TACC3 inhibitors: AlphaScreen artifacts | His-ARNT PASB-GST AlphaScreen artifact counter-screen, luminescence | shares compounds with ARNT TACC3 PPI | 50% of 1,200 active | AC50, µM (highest dose often 68 µM), for inactives: top-dose activity change, negative = signal decrease;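 active = every separate test run was called active for a drop in luminescence, with AC50 within twice the top valid dose, actives reach about 71 µM in these data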
# * hit, by the source's call; nt = not tested or not shown; [ ] = dose if it differs, or a comment. This is a sample that favours compounds with a hit; in the whole collection about 1.8% have one here.
SMILES,ARNT TACC3 PPI,INS-1E GSIS act,ABCB6 inh MLPCN,iPSC survival up,CendR NRP1 mod,AlphaScreen ctr
CC(=O)N1CC2(C1)[C@H](c1ccccc1)[C@H](CO)N2C(=O)c1ccncc1,nt,3,nt,nt,nt,nt
Nc1nnc2c(n1)CCCC2,55*,nt,101,-1,15,-10%
COc1ccc(-c2ccc3n(c2=O)C[C@H]2[C@H](CO)[C@@H](C(=O)Nc4ccccc4)[C@@H]3N2C)cc1,0,18,nt,nt,nt,nt
CCOc1cc(C(=O)NC2CC(C)(C)NC(C)(C)C2)cc(OCC)c1OCC,53*,3,96,-1,2,-2%
COc1ccc(S(=O)(=O)Nc2ccc3c(c2)CC(=O)N([C@@H](C)CO)C[C@@H](C)[C@H](CN(C)C(=O)Nc2cccc4ccccc24)O3)cc1,nt,-1,nt,nt,nt,nt
C/C=C/c1ccc([C@H]2[C@@H](CO)N(Cc3ccccn3)[C@H]2CNC(=O)CC)cc1,41*,7,nt,nt,nt,-23%[42 µM]
Cc1ccc2cc(CN(CC3CCCO3)C(=O)c3cccs3)c(=O)[nH]c2c1 (stereo not given),-7,-7,100,1,-2,nt
COc1cccc(-n2c(C)n[nH]c2=O)c1,-6,nt,101,-2,-3,nt
O=S(=O)(N[C@H]1CC[C@@H](CCn2cc(-c3ccccn3)nn2)O[C@@H]1CO)c1cccc(Cl)c1,95*,0,nt,nt,nt,48µM*
C[C@H]1CN([C@@H](C)CO)S(=O)(=O)c2ccc(C#CC3CC3)cc2O[C@@H]1CN(C)C(=O)c1ccccc1,-12,-10,nt,nt,nt,nt
COc1cccc(N2CCN(C(=O)CCc3nnc4ccc(N5CCCC5)nn34)CC2)c1,0,-5,101,0,3,nt
O=S(=O)(N[C@H]1CC[C@H](CCn2cc(-c3ccccn3)nn2)O[C@@H]1CO)c1cccc(Cl)c1,109*,4,nt,nt,nt,49µM*
O=[N+]([O-])c1cccc(/C=N/Nc2nc(NCc3ccccc3)nc(N3CCOCC3)n2)c1O,59*,-7,97,2,-3,14µM*
Cc1noc(C)c1C(=O)Nc1sc2c(c1C(N)=O)CCCCC2,-8,-15,93,-3,3,nt
C[C@H](CO)N1C[C@H](C)[C@H](CN(C)Cc2cccc(C(=O)O)c2)Oc2ncc(C#CCN(C)C)cc2C1=O,-1,3,nt,nt,nt,nt
CCCCCc1cc(=O)oc2c(C(CCN3CCCC3)c3ccc(N(C)C)cc3)c(OC)cc(OC)c12 (stereo not given),51*,2,97,-5,2,9.6µM*
CC1CCN(C(=O)COC(=O)c2ccc([N+](=O)[O-])o2)CC1,18*,-7,106,-2,24,-5%
N#CCc1nn(-c2ccccc2)c(N)c1C#N,-1,33,101,3,1,nt
CC(=O)Nc1cccc(C(=O)O)n1,59*,8,103,-3,8,-20%
COc1cccc(NC(=O)c2oc3ccc(S(=O)(=O)N4CCOCC4)cc3c2C)c1,-2,10,98,0,12,nt
O=C(NC[C@@H]1[C@H](c2ccccc2)[C@H](CO)N1Cc1ccccn1)C1CCC1,60*,9,nt,nt,nt,-22%[42 µM]
CC(=O)Nc1cccc2c1O[C@H](CN(C)C)[C@H](C)CN(C)C2=O,nt,20,nt,nt,nt,nt
FC(F)(F)c1cccc(NC(=S)NCCN2CCOCC2)c1,13,-1,103,0,-1,nt
Cc1cccc(S(=O)(=O)N[C@@H]2CC[C@H](CCn3cc(-c4ccccn4)nn3)O[C@@H]2CO)c1,nt,-8,nt,nt,nt,nt
CCCC(C)NC(=S)NC(=O)c1cc(S(=O)(=O)N2CCOCC2)ccc1C (stereo not given),1,-17,103,2,-2,nt
O=C(N/N=C1/CCS(=O)(=O)c2ccc(F)cc21)c1ccccn1,52*,36,98,0,10,-5%
C[C@@H]1CN([C@H](C)CO)S(=O)(=O)c2ccc(C#Cc3ccccn3)cc2O[C@@H]1CN(C)C(=O)C1CC1,51*,-2,nt,nt,nt,-5%[42 µM]
CC(=O)c1cccc(NC(=O)N2CCCC2C(=O)NCc2ccccc2)c1 (stereo not given),21*,nt,90,-2,-5,7%
COc1ccc2nc(-c3ccccn3)[nH]c2c1,40*,-4,98,-1,-9,-7%
Cc1ccc(S(=O)(=O)N2CCOCC2)cc1NC(=O)CNCc1ccccn1,65*,4,100,1,-11,50µM*

# Screening data (PubChem)
